Laboratory results as given in publication PMC7862700, “An all-to-all approach to the identification of sequence-specific readers for epigenetic DNA modifications on cytosine”.

Experiments:
Assay in all cases: DAPPL (digital affinity profiling via proximity ligation, sequencing); 10 mM Tris-HCl pH 7.5, 50 mM NaCl, 1 mM DTT, 4% glycerol, room temperature, 30 min; GST-TFs on glutathione beads, 16-mer random dsDNA library, 0.1% formaldehyde crosslink after washing; high values mean tight binding
Details in all cases: protein: recombinant; tags: N-terminal GST; dsDNA, one strand shown
[1] = molecular target: T1, FLI1 (Homo sapiens, UniProt Q01543 1-452)
T1 sequence: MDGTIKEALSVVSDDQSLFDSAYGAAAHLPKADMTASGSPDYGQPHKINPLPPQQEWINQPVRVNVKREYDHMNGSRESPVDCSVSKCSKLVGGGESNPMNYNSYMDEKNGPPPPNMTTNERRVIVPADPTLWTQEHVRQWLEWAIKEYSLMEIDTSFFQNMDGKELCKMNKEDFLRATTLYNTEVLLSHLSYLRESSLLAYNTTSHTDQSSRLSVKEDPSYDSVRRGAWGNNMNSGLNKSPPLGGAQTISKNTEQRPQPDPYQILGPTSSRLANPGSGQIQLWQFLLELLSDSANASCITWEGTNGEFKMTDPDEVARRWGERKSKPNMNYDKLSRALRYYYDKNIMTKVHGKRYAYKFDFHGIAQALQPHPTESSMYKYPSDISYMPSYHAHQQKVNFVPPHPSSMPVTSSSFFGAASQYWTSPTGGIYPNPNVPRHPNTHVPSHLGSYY
How it was run: (§1)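 Binding signal is each hexamer's read frequency for a factor divided by its frequency in the tag-only sample. The factors were GST-fused human transcription factors from yeast, captured on glutathione beads, DNA-barcoded and pooled with that sample. Pools were incubated with 200 nmole of a random double-stranded 16-mer DNA library in Tris/NaCl/DTT/glycerol buffer at room temperature for 30 min, then washed, crosslinked with 0.1% formaldehyde, proximity-ligated with BsaI/T4 ligase (1 h, 37 °C), PCR-amplified and sequenced on an Illumina NextSeq500.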

[2] = molecular target: T2, ELK1 (Homo sapiens, UniProt P19419 1-428)
T2 sequence: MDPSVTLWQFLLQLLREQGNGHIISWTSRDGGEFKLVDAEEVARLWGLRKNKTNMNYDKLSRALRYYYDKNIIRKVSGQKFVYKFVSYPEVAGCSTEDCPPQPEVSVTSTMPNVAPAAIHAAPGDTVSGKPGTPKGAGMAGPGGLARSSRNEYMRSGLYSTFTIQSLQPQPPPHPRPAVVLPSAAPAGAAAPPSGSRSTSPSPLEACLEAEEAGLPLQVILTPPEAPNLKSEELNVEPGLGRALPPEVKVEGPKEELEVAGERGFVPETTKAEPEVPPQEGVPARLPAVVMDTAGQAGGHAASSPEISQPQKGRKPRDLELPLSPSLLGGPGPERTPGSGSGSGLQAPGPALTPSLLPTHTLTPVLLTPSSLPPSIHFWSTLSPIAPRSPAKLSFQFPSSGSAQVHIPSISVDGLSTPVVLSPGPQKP
How it was run: as §1

[3] = molecular target: T3, GABPA (Homo sapiens, UniProt Q06546 1-454)
T3 sequence: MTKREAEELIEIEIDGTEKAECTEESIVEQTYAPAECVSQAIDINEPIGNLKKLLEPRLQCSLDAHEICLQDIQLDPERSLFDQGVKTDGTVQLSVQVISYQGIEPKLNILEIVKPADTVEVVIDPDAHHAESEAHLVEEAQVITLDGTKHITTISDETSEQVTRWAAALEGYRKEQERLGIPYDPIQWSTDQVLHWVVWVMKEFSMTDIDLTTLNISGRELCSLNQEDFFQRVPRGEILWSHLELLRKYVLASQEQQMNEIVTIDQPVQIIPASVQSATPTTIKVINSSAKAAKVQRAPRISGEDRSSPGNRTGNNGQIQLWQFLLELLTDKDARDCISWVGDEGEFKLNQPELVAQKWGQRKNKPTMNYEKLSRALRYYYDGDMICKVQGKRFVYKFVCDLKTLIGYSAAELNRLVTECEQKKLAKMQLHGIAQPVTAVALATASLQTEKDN
How it was run: as §1

[4] = molecular target: T4, ERG (Homo sapiens, UniProt P11308 1-479)
T4 sequence: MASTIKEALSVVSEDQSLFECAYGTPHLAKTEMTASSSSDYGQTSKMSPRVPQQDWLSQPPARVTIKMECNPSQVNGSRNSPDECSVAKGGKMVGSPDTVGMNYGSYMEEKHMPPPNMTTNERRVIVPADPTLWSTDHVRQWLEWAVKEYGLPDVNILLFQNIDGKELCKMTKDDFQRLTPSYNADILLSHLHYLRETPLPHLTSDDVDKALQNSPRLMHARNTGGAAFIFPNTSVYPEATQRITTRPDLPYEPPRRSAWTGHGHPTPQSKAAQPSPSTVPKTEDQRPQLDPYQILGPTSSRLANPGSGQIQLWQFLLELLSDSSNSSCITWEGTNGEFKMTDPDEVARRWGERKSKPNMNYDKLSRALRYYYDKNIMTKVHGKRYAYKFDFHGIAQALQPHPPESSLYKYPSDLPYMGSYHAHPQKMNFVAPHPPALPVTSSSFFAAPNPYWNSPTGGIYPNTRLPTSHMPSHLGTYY
How it was run: as §1

[5] = molecular target: ELF1 (Homo sapiens, UniProt P32519 1-619)
How it was run: as §1

[6] = molecular target: T5, EHF (Homo sapiens, UniProt Q9NZC4 1-300)
T5 sequence: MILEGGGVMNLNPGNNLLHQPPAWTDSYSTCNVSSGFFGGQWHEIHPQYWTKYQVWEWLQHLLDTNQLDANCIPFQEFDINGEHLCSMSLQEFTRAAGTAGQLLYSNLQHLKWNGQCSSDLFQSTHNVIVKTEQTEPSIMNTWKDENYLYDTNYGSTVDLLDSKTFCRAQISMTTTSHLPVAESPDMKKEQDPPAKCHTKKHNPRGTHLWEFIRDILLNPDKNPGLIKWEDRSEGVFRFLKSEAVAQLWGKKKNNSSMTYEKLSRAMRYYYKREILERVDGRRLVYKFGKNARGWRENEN
How it was run: as §1

[7] = molecular target: SPI1 (Homo sapiens, UniProt P17947 1-270)
How it was run: as §1

[8] = molecular target: SPIB (Homo sapiens, UniProt Q01892 1-262)
How it was run: as §1

[9] = molecular target: T6, ELK3 (Homo sapiens, UniProt P41970 1-407)
T6 sequence: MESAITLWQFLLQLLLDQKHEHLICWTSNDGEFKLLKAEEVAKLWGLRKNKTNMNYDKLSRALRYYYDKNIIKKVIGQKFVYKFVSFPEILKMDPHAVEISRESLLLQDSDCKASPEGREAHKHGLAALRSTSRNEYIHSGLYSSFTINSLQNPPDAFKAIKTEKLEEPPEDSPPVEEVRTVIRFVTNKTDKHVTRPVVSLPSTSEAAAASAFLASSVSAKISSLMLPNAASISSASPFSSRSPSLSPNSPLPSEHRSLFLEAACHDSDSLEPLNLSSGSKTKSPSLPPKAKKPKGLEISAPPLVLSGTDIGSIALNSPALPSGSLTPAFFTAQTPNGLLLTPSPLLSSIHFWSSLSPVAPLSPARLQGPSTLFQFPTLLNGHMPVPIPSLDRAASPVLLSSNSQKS
How it was run: as §1

Sequence of SPIB (Q01892 whole entry): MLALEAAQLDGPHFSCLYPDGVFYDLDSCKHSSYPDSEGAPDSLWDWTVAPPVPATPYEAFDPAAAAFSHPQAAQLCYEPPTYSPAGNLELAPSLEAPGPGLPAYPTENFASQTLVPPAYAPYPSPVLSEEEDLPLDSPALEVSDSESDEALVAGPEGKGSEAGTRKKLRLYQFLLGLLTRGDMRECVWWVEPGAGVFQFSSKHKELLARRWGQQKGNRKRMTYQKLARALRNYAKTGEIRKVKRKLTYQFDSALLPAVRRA
Sequence of ELF1 (P32519 whole entry): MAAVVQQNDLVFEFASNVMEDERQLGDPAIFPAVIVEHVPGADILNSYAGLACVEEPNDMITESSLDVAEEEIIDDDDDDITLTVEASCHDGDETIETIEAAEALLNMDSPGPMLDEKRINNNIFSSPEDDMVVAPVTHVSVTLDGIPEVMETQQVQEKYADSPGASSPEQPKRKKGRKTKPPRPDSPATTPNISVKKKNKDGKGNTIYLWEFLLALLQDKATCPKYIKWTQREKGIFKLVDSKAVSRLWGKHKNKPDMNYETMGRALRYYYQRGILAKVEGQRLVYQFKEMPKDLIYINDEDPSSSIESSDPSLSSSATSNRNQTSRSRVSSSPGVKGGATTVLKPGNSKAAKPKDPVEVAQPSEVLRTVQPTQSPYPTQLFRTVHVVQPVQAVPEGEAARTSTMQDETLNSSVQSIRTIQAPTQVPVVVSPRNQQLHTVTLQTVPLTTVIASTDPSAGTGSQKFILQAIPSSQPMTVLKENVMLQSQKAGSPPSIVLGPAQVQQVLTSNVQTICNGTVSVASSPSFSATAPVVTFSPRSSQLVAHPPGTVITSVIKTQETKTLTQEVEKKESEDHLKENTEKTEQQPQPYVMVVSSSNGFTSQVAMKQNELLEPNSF

Sequence | binding signal [1] | binding signal [2] | binding signal [3] | binding signal [4] | binding signal [5] | binding signal [6] | binding signal [7] | binding signal [8] | binding signal [9]
CAATAT | 1.27 fold enrichment (6-mer frequency, TF over GST control) | 1.29 fold enrichment (6-mer frequency, TF over GST control) | 1.26 fold enrichment (6-mer frequency, TF over GST control) | 1.2 fold enrichment (6-mer frequency, TF over GST control) | 1.28 fold enrichment (6-mer frequency, TF over GST control) | 1.24 fold enrichment (6-mer frequency, TF over GST control) | 1.23 fold enrichment (6-mer frequency, TF over GST control) | 1.23 fold enrichment (6-mer frequency, TF over GST control) | 1.31 fold enrichment (6-mer frequency, TF over GST control)
ACAATA | 1.13 fold enrichment (6-mer frequency, TF over GST control) | 1.12 fold enrichment (6-mer frequency, TF over GST control) | 1.29 fold enrichment (6-mer frequency, TF over GST control) | 1.13 fold enrichment (6-mer frequency, TF over GST control) | 1.1 fold enrichment (6-mer frequency, TF over GST control) | 1.16 fold enrichment (6-mer frequency, TF over GST control) | 1.16 fold enrichment (6-mer frequency, TF over GST control) | 1.2 fold enrichment (6-mer frequency, TF over GST control) | 1.23 fold enrichment (6-mer frequency, TF over GST control)
TTCTTA | 1.42 fold enrichment (6-mer frequency, TF over GST control) | 1.43 fold enrichment (6-mer frequency, TF over GST control) | 1.37 fold enrichment (6-mer frequency, TF over GST control) | 1.4 fold enrichment (6-mer frequency, TF over GST control) | 1.37 fold enrichment (6-mer frequency, TF over GST control) | 1.28 fold enrichment (6-mer frequency, TF over GST control) | 1.34 fold enrichment (6-mer frequency, TF over GST control) | 1.28 fold enrichment (6-mer frequency, TF over GST control) | 1.5 fold enrichment (6-mer frequency, TF over GST control)
TATAGT | 1.12 fold enrichment (6-mer frequency, TF over GST control) | 1.1 fold enrichment (6-mer frequency, TF over GST control) | 1.11 fold enrichment (6-mer frequency, TF over GST control) | 1.05 fold enrichment (6-mer frequency, TF over GST control) | 1.07 fold enrichment (6-mer frequency, TF over GST control) | 1.12 fold enrichment (6-mer frequency, TF over GST control) | 1.06 fold enrichment (6-mer frequency, TF over GST control) | 1.04 fold enrichment (6-mer frequency, TF over GST control) | 1.03 fold enrichment (6-mer frequency, TF over GST control)
CACGTA | 1.1 fold enrichment (6-mer frequency, TF over GST control) | 1.18 fold enrichment (6-mer frequency, TF over GST control) | 1.23 fold enrichment (6-mer frequency, TF over GST control) | 1.1 fold enrichment (6-mer frequency, TF over GST control) | 1.13 fold enrichment (6-mer frequency, TF over GST control) | 1.11 fold enrichment (6-mer frequency, TF over GST control) | 1.12 fold enrichment (6-mer frequency, TF over GST control) | 1.17 fold enrichment (6-mer frequency, TF over GST control) | 1.12 fold enrichment (6-mer frequency, TF over GST control)
AAATCC | 1.54 fold enrichment (6-mer frequency, TF over GST control) | 1.66 fold enrichment (6-mer frequency, TF over GST control) | 1.5 fold enrichment (6-mer frequency, TF over GST control) | 1.81 fold enrichment (6-mer frequency, TF over GST control) | 1.59 fold enrichment (6-mer frequency, TF over GST control) | 1.58 fold enrichment (6-mer frequency, TF over GST control) | 1.5 fold enrichment (6-mer frequency, TF over GST control) | 1.65 fold enrichment (6-mer frequency, TF over GST control) | 1.53 fold enrichment (6-mer frequency, TF over GST control)
CGATTT | 1.23 fold enrichment (6-mer frequency, TF over GST control) | 1.08 fold enrichment (6-mer frequency, TF over GST control) | 1.08 fold enrichment (6-mer frequency, TF over GST control) | 1.17 fold enrichment (6-mer frequency, TF over GST control) | 1.09 fold enrichment (6-mer frequency, TF over GST control) | 1.26 fold enrichment (6-mer frequency, TF over GST control) | 1.09 fold enrichment (6-mer frequency, TF over GST control) | 1.1 fold enrichment (6-mer frequency, TF over GST control) | 1.04 fold enrichment (6-mer frequency, TF over GST control)
